# According to the supplement of paper PMC3334620:
# Over roughly 33,000 sequences, “E-score (-0.5 to 0.5)” has its median near -0.016; the highest 2% begin near 0.3. The sample holds the highest values, similar sequences and a random draw of the others, so the mix is not that of the screen.
# Target: T1, Yer184c (UniProt P39961)
# T1 sequence: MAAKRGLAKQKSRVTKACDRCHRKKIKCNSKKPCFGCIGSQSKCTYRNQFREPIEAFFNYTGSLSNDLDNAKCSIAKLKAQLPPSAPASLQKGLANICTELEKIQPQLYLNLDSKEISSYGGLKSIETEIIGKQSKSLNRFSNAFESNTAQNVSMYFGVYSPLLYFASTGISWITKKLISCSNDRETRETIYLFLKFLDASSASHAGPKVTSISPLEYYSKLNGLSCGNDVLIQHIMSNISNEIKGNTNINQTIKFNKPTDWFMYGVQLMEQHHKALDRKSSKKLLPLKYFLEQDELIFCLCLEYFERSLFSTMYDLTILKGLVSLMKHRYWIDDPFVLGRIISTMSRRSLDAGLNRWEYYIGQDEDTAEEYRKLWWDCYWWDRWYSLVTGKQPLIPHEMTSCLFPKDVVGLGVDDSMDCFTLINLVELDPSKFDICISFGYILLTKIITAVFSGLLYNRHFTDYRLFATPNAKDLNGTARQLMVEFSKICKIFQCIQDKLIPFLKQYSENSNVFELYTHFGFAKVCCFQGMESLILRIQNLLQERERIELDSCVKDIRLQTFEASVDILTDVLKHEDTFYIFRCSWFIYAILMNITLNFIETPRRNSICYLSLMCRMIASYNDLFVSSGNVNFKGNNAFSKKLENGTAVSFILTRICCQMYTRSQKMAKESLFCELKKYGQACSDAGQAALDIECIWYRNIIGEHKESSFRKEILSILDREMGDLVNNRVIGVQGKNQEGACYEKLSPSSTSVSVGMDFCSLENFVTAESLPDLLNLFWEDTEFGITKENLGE
# Assay: PBM E-score (8-mer binding enrichment) (E-score (-0.5 to 0.5)); higher = stronger / more preferred TF binding
# Conditions: protein concentration: 100 nM; construct: GST-full length
# Protocol: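 Universal 'all 10-mer' protein binding microarrays (Agilent AMADID 015681) probed with GST-tagged S. cerevisiae TFs (full-length or DBD) made by in vitro transcription/translation (PURExpress), about 100-200 nM. Bound TF was detected with fluorescent anti-GST. Each ungapped 8-mer (which stands for itself and its reverse complement) is scored by the PBM enrichment score (E-score), a modified Wilcoxon-Mann-Whitney statistic from -0.5 to +0.5, computed with the Universal PBM Analysis Suite. Scale: above 0.35 generally sequence-specific binding.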
row,Sequence,PBM E-score
1,AAATATGA,0.0794
2,ATCCATAA,0.168
3,CGAAACTA,0.0737
4,GGGTAGAA,-0.0545
5,GAGATTCC,0.0978
6,CCCCCTTA,-0.348
7,ATGTGAGG,0.0347
8,CGCGGATA,0.317
9,ATCGCCGA,0.365
10,TCGGGTAA,0.0925
11,ATATTATG,0.261
12,AACTCGGC,0.273
13,ATCCGAGA,0.252
14,ACGAATAG,-0.0621
15,AGGCTCAC,-0.273
16,CGGCGATA,0.36
17,ATCAAGTG,-0.132
18,AGCACCAT,-0.291
19,ACCGGAGA,0.33
20,TACGGATA,0.195
21,CCGCCTCA,-0.051
22,AGCGCCGG,0.351
23,ACAAGTAC,0.00537
24,TATATACA,0.164
25,ACAAGCTG,0.0583

row,Sequence,PBM E-score
1,CGCCGGAC,0.28
2,AAAATTAG,0.227
3,GCAGCAGC,-0.0995
4,ATGCTAAA,0.0332
5,CGCCGAGA,0.346
6,CGTCCGTA,0.0308
7,GCCCGGAA,0.359
8,ATCACGGA,0.307
9,ATGCATTA,0.0989
10,AGAGGTTG,-0.19
11,CAACGCCG,0.294
12,GTTAGAAA,0.184
13,ATTCCGCC,0.16
14,AAACTCGA,0.0301
15,CACTAGTC,-0.184
16,ACCCGAGG,-0.00171
17,GCCCGGAC,0.192
18,CACTAGTA,-0.0824
19,TGACTGAA,-0.14
20,CTTCGCGA,0.0769
21,AGGCTAAA,-0.0661
22,CCCCGAGC,-0.0347
23,GATGAGCA,0.0238
24,TAAGCCGA,0.369
25,GCCGTAGC,0.045

row,Sequence,PBM E-score
1,CTGGTGTA,-0.234
2,ATCGGCCA,0.125
3,ACCGGCAA,0.222
4,AAGATACC,0.187
5,CAACCGGG,0.14
6,CGAACTAC,0.0997
7,AGTATATA,0.334
8,GTCGGATA,0.122
9,GATTTCGA,0.042
10,AATGTTGT,-2e-05
11,CGTTGTTC,-0.00041
12,CGGGGAGC,-0.0385
13,TCACGGAA,0.341
14,CCGGCCTA,0.28
15,CCTCCTTA,-0.179
16,ATAACAAA,0.357
17,AAGTGGGA,0.034
18,ATGCCAGA,0.0873
19,GGTAAGCA,-0.146
20,AAGCTATC,0.191
21,CTTCGGCA,0.333
22,TTCAGAAA,0.0478
23,ACAGACGG,-0.11
24,GGGGAACA,-0.17
25,CAGGAACA,-0.0366

row,Sequence,PBM E-score
1,GGTGGGAC,-0.349
2,AAAGCGTT,-0.0919
3,CAAGCCGG,0.327
4,CCTCGAGG,-0.112
5,AGGCCAAA,0.0579
6,AATGTTAT,0.184
7,GGATCCGA,0.242
8,ACGGACAA,0.27
9,AAATGCTT,0.0617
10,ATTAAAAC,0.286
11,ATGACCTG,-0.0827
12,CGGACAAA,0.353
13,CGCCGAAC,0.345
14,CAGGTATA,-0.163
15,CCCGGCGC,0.216
16,TCGGACGA,0.278
17,ACCCAATA,-0.0358
18,TTCGGCAA,0.336
19,GCCGGACC,0.214
20,CACGTTCC,-0.176
21,ACAACGTC,-0.0597
22,CACTAGGC,-0.175
23,AGGTTAAC,-0.037
24,CAATTCCC,0.178
25,ACATACCA,-0.12

row,Sequence,PBM E-score
1,CCCATGAC,-0.117
2,AATATCCG,0.352
3,CCGGGTTA,0.25
4,CGGATCAG,0.224
5,ACCGAGGC,-0.0788
6,GATATATC,0.266
7,CCCTAGAC,-0.189
8,ACCGGACA,0.122
9,ACCCCGGG,0.263
10,ATTTTTCG,0.314
11,TTGATAAA,0.329
12,ACGCCGAA,0.343
13,AGCTTTCG,0.105
14,GACAGTAC,0.135
15,CTTTCCGA,0.3
16,AGCCGAGC,0.318
17,AAGCCAAA,0.0744
18,CATCCGGA,0.375
19,GCGCGGGA,0.0199
20,GCTAACCA,-0.0625
21,ATCTCTAG,-0.118
22,CAGGCCGG,0.108
23,GATAAAAC,0.305
24,AACCGAGT,0.0155
25,ATCAGGAT,0.115

row,Sequence,PBM E-score
1,AAATCGAT,0.0714
2,TCTATAGA,-0.137
3,CCACGGAA,0.338
4,GCCCTTCA,-0.0881
5,ACCCAACC,-0.191
6,AGTAACCG,0.117
7,CTCCAAGC,-0.181
8,GAGTCGTA,-0.0554
9,ATATAACC,-0.0755
10,AATATTCA,0.037
11,ACCGGCCG,0.413
12,CCCCGAGA,-0.123
13,ATTATCCC,0.0672
14,TTACGCAA,0.0884
15,AAATCCGT,0.181
16,ATTCTCGG,0.345
17,CCGTTCAA,0.197
18,CAACGTGC,-0.133
19,ACCACGAT,-0.0131
20,GTAAAGAC,0.0705
21,GTATATAC,-0.0816
22,ACAAGTAG,-0.201
23,ATTCGCGA,-0.0163
24,TCGAGAAA,0.0245
25,CAAAATGA,0.0065

row,Sequence,PBM E-score
1,ATCATTCA,0.195
2,ACTCGGGA,0.199
3,CGGCATGC,0.272
4,CCCGGATC,0.318
5,CTTTCGGA,0.286
6,AAGCCCAA,-0.106
7,ACCGGAAA,0.376
8,GTATCGGA,0.208
9,CGGCTTCC,0.198
10,GTATCCTA,-0.0431
11,GCGGCGCC,0.299
12,CCATACCA,-0.145
13,ACGAAAGC,0.0461
14,CTGGAACA,0.122
15,CGCCGGGA,0.312
16,CCAATCGC,-0.072
17,ACCGGCAG,0.0457
18,GCTTGTCC,0.114
19,GCGCCCTA,-0.135
20,ACAATCGC,0.0673
21,ATTTTATG,0.217
22,CGCGGAAC,0.382
23,CGAGCTCG,0.308
24,GATGCCAA,-0.105
25,AGGGATGA,-0.133
